This is an account of results in paper PMC12136788.

In all, about 24,000 sequences were measured (“enrichment r”: median about 0.99, highest 2% from about 3.7 on). These entries were drawn from the full list.

B1: 12329608_12331292_3055_3pUTR_ENSMUSG00000032625_ENSMUST00000046121|mouse|control|control (ssRNA)
RNA: GGGAGUUCUACAGUCCGACGAUCGAGGGUACAAAUGAGAGUUUUUACAUUUUUCCUUCUUUUUACUUUUCCCAACAAUAGCACGCUUUCUGGUCCUAACUGCACCGCAGUCUCCGUUGCAUGAAGAAAACUUGGACCAGCUGGCAACAGAGGAUUGAGCAUCA
B2: chr7:28421298:28421299:+_ENSMUSG00000004056_ENSMUST00000051356|mus_hu|FALSE|FALSE (ssRNA)
RNA: GGGAGUUCUACAGUCCGACGAUCCAUCAUCUCGUACAUGACCACACCCAGCCCCCACCAGUCCACGGCCCGGCCAUAGUCAUUGUCCUCCAGCACCUCAGGCGCCAGGUACUCCGGGGUCCCACAGAAGGUUUUCAUGGUGGCCAACAGAGGAUUGAGCAUCA
B3: chr7:151048522:151048523:+_ENSG00000013374_ENST00000566856|hu_mus|hu_hu_hu_mus_True|48_108 (ssRNA)
RNA: GGGAGUUCUACAGUCCGACGAUCCUGCUUCUUAUUUAUUACGAUCUUGAUGUAAUUUUCUUGAAAUCCGAAAGUUUCAGCUAUUUGGGACCUCAGUUCUCUACCAGUGACAUGCAAGCGGGUCUCCAACAAGCUUUUCUUAUCCAACAGAGGAUUGAGCAUCA
B4: chr7:52357369:52357370:-_ENSMUSG00000003420_ENSMUST00000003512|mus_hu|FALSE|FALSE (ssRNA)
RNA: GGGAGUUCUACAGUCCGACGAUCGUGCUCCCGCAGGCGGUGCGGGCAGGAGAAUAGCAGGAAGGUGAGCUCCUUGUUGGCCGCCUUGUCCUGCUGCUGCCACCGCUGACUGAUAGCCAGGGCCUCGGGCCAGUCCCCACCCCACAACAGAGGAUUGAGCAUCA
B5: chr5:132440482:132440483:+_ENSG00000170606_ENST00000304858|hu_hu|FALSE|FALSE (ssRNA)
RNA: GGGAGUUCUACAGUCCGACGAUCUUAAAGCAUAAUUAGAGCUCCUGCCAUGUAAGUCAUAAUGAAAAGUCUGCUGGAUAGCUAGAGCUGUAGCUAUAGCUCAACUUUCCAAAACAAACUUAUUCUUGUAGACACAUGGUUAAACAACAGAGGAUUGAGCAUCA
B6: chr8:101271117:101271118:-_ENSG00000034677_ENST00000519449|hu_mus|motif|central (ssRNA)
RNA: GGGAGUUCUACAGUCCGACGAUCGCAAUCACUGGAGCCGUGACUACAGGACGUUCUCAUGCUUUCUAAGUCUGAGCAGCGGAAUUCAGAAAAAUGACUGGAGUGGGAAUCUGCUACAGACGGCAUGCUGUCACUGAGGGAUGGCAACAGAGGAUUGAGCAUCA
B7: 46683936_46684056_841_CDS_ENSMUSG00000033319_ENSMUST00000036226|mouse|control|control (ssRNA)
RNA: GGGAGUUCUACAGUCCGACGAUCUCGAAGAGGAGUUGAGUUGGUUAAAGUCGUGUUGUUGACAGAUGCUCCGUGAUUUAACAAAGACUGGACAACCUUCAGAUGUCCUGCUGCAGAAGCGGCCCAUAAAGGGGGGGCCCCCUCCAACAGAGGAUUGAGCAUCA
B8: chr22:36164377:36164378:-_ENSG00000100320_ENST00000405409|hu_mus|FALSE|FALSE (ssRNA)
RNA: GGGAGUUCUACAGUCCGACGAUCACGGCCCUCUACCACGGUGCCGUGCAAUUUCUCCCUGGCCCUGUCUGCAUCAGCACUAUUCUCGAAAGUUACGAACCCGAAUCCCUUGGAGCCGCGCUCAUUAAAGAUUAUUUCCACAUCCAACAGAGGAUUGAGCAUCA
B9: chr17:3572670:3572671:+_ENSG00000127774_ENST00000248378|hu_hu|FALSE|FALSE (ssRNA)
RNA: GGGAGUUCUACAGUCCGACGAUCGUAGGUGAAGAGGCCCCCGAUGAGGCCUCCUGUAAAGAGAGGUCUCCGUGAUUUGAAAUAUUUGUUCCACCUCCUUCCCGCCUUGAGAAUGAGGAGCAGGGAGAGCAGGACGGAGGCGAGCAACAGAGGAUUGAGCAUCA
B10: chr2:47387770:47387771:-_ENSG00000143933_ENST00000272298|hu_mus|hu_hu_hu_mus_True|1_38 (ssRNA)
RNA: GGGAGUUCUACAGUCCGACGAUCAAGGUUUAAGGACAAUGACAGUAAGAUAAGGGAAGAAAACAUGGAGGAAUGAAGUCCUAAUUACUAUACAUGCAUAUUUUUUUACAGUAGGGGGGGGGAACCUUUUACAGAUAUUACAAACAACAGAGGAUUGAGCAUCA
B11: chr9:35286173:35286174:+_ENSMUSG00000038119_ENSMUST00000042842|mus_mus|FALSE|FALSE (ssRNA)
RNA: GGGAGUUCUACAGUCCGACGAUCAGUAUUAUUGUUACUUGAUGGAACAUACGUCCAUUUCAGCAUGAUCUGAGUGUCGCUAACAGCCUCUGUGUAUGCGAUGUGAGGUCCAGUUAUUGGGCGAUUGGAAAAACGAUUUGGGAACAACAGAGGAUUGAGCAUCA
B12: chrX:98862621:98862622:+_ENSMUSG00000034160_ENSMUST00000044475|mus_hu|mus_mus_mus_hu_False|58_88 (ssRNA)
RNA: GGGAGUUCUACAGUCCGACGAUCCUGCAUCUCCUUUAGAGUGUUUCCCAUAUUGGAGUAGGCAUCAGCAAAGGUAGGACUAAUUCGAAUAGCCUCCUUAUAAUGCAUCAGAGCUUCCUGCAGUUUUCCCUGCUGCUGCAGUACCAACAGAGGAUUGAGCAUCA
B13: chr2:32089778:32089779:+_ENSMUSG00000039262_ENSMUST00000036691|mus_hu|FALSE|FALSE (ssRNA)
RNA: GGGAGUUCUACAGUCCGACGAUCUAAACAAGCUGCACAUUACACCUCUAGCCAUCGUCUGCCCUUUCAAAUAUCUGGUCUACAUGGAAAGACAAAGAGGAAAGGCCAAAACAUAAACAAAAGGAAACAAAAACAAAACACAACCAACAGAGGAUUGAGCAUCA
B14: chr5:28742860:28742861:+_ENSMUSG00000048271_ENSMUST00000114884|mus_mus|FALSE|FALSE (ssRNA)
RNA: GGGAGUUCUACAGUCCGACGAUCAGAAUCUCUUGAAAAAGAAAAGGUGAGAUUUCCUCCUCAAGAAGAGUAUCAAUAUAAUAAGGAUUUAACAAAUGUGGCCAAGCCAAGGGCAGCAUAAGGUUAUGUUCAGGUAAGCAGCUGCAACAGAGGAUUGAGCAUCA

This assay has as its target T1, UNK ZnF1-3 (human, UniProt Q9C0B0 31-174).
T1 sequence: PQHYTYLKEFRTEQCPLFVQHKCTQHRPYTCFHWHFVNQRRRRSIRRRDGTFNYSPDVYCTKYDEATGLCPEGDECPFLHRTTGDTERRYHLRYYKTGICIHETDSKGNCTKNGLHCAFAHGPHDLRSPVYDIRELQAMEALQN
The assay can be described thus: nsRBNS (natural sequence RNA bind-n-seq); RBNS binding buffer (assumed for nsRBNS): 25 mM Tris pH 7.5, 150 mM KCl, 3 mM MgCl2, 0.01% Triton X-100, 500 ug/ml BSA, 20 U/ml SUPERase-In, 4 C; UNK is unkempt and MSI1 is Musashi-1; names of the RNAs are library labels; protein concentration not given here; high values mean tight binding.
For the molecule B1, the binding signal worked out at 0.4 enrichment R.

B2 gave a binding signal of 1.8 enrichment R. B3 came in with a binding signal of 0.712 enrichment R. The molecule B4 displayed a binding signal of 0.754 enrichment R. The figure for B5 is 0.424 enrichment R; for B6 it is 1.45 enrichment R; for B7 it is 1.3 enrichment R.

Molecule B8 returned a binding signal of 1.19 enrichment R. The molecule B9 yielded a binding signal of 1.1 enrichment R. With B10 the figure was 2.41 enrichment R; with B11, 0.899 enrichment R; with B12, 0.89 enrichment R. The figure for B13 is 2.59 enrichment R; for B14 it is 1.72 enrichment R.
